The values that follow come from PubChem BioAssay (EPA / NIEHS).

More than one record can exist for a structure, and the calls need not agree. The source made the active and inactive calls. The calls were made as follows: active = hit-call score of the fitted dose curve at least 0.9, where 1 is the maximum; inactive = score below 0.9.

Read-out in the assay: Pselectin, SELP (gene 6403)
As to the kind of experiment: BSK_4H_Pselectin: BioMAP Diversity Plus: 4H Assay for Pselectin Biomarker Activity (AID 2283026). The settings on record: primary human endothelial cells (HUVEC); actives raise or lower the signal. As to the method: BSK_4H is a cell-based, multiplexed-readout assay that uses umbilical vein endothelium, a human vascular primary cell, with measurements taken at 24 hours after chemical dosing in a 96-well plate.BSK_4H_Pselectin is an assay component measured in the BSK_4H assay. It measures P-Selectin antibody related to regulation of gene expression using ELISA technology.Data from the assay component BSK_4H_Pselectin was analyzed into 1 assay endpoint. This assay endpoint, BSK_4H_Pselectin, was analyzed with bidirectional fitting relative to DMSO as the negative control and baseline of activity. Using a type of binding reporter, gain or loss-of-signal activity can be used to understand changes in the signaling as they relate to the gene SELP. Furthermore, this assay endpoint can be referred to as a primary readout, because this assay has produced multiple assay endpoints where this one serves a signaling function. To generalize the intended target to other relatable targets, this assay endpoint is annotated to the cell adhesion molecules intended target family, where the subfamily is selectins.
The levels of cell surface (or secreted, indicated by the prefix "s") biomarker endpoints were measured by ELISA. Overt cytotoxicity to cells in confluent adherent cultures (all systems other than the BT system) was assessed by measuring total protein levels using sulforhodamine B (SRB) staining in parallel cultures at the time of biomarker measurements, indicated as SRB endpoints. For proliferation assays for adherent cell types, individual cell types are cultured at sub-confluence and relative cell numbers quantified by SRB staining at time points optimized for each system (48 h: 3C and CASM3C systems; 72 h: BT and HDF3CGF systems; 96 h: SAg system). SRB was performed by staining cells with 0.1% SRB after fixation with 10% TCA and reading wells at 560 nm.Viability and proliferation of PBMC (T cells) was quantified by Alamar Blue reduction for the SAg and BT systems. For PBMC viability (referred to as PBMC Cytotoxicity within the assay endpoint names), cells were plated (75,000/well in a 96-well plate) and then chemical samples added for 1 h before addition of activators, SEB and TSST-1 (20 ng/mL final concentration each). Cells were incubated for 90 h. Then, Alamar Blue (20 uL/well) (Invitrogen, Cat DAL1100) was added for 6 h, and the plates were read with a fluorescence microplate reader at 546/580 nm (excitation/emission). For PBMC proliferation, cells were plated and activated as above but incubated for only 16 h prior to addition of Alamar Blue. Plates were read after 6 h.
On to `CCOP(=S)(OCC)Oc1nc(Cl)c(Cl)cc1Cl`, for which the AC50 is 32 µM (active). Regarding `CCN1CCC2(CC1)COc1cc3c(cc12)N(C(=O)c1ccc(-c2ccc(-c4nnc(C)o4)cc2C)cc1)CC3`, the AC50 is 12 µM (active). Turning to `Oc1ccc(-c2ccccc2)cc1`, the outcome was inactive. As to `CC(C)c1ccc(CO)cc1`, the outcome was inactive.

Consider `CC12CC1(C)C(=O)N(c1cc(Cl)cc(Cl)c1)C2=O` (stereo not given), for which the result was inactive. On the same count and under the same terms, to `CCNc1nc(NC(C)(C)C)nc(SC)n1` belongs “inactive”; to `O=C(O)C(Cl)(Cl)Cl`, “inactive”. With `Cn1sc(Cl)cc1=O`, the concentration at half-maximal activity (AC50) was 9.68 µM (active). With `ClC1(Cl)C2(Cl)C3(Cl)C4(Cl)C(Cl)(Cl)C5(Cl)C3(Cl)C1(Cl)C5(Cl)C24Cl` (stereo not given), the outcome was inactive.

Consider `NC(=S)Nc1ccccc1`, for which the outcome was inactive.

Take `CCOP(=S)(OCC)SCSP(=S)(OCC)OCC`: the result was inactive. Regarding `C[C@]12CCC(=O)C[C@@H]1CC[C@@H]1[C@@H]2CC[C@]2(C)[C@@H](O)CC[C@@H]12`, the result was inactive. The same measure, in the same setting: as for `O=[N+]([O-])c1ccc(O)c([N+](=O)[O-])c1`, the entry is “inactive”; as for `OCc1ccco1`, “inactive”.

As for `O=Cc1cccc(Oc2ccccc2)c1`, the outcome was inactive. As for `ClC1=C(Cl)[C@]2(Cl)[C@H]3[C@H]([C@H]4C=C[C@H]3C4)[C@@]1(Cl)C2(Cl)Cl`, the concentration at half-maximal activity (AC50) is 7.17 µM (active). Consider `CN(C)N=O`, for which the result was inactive.

As to `Nc1ccc(-c2ccc(N)c(Cl)c2)cc1Cl`, the result was inactive.

Turning to `O=S(=O)(c1ccc(Cl)cc1)c1ccc(Cl)cc1`, the result was inactive. As for `CC(=O)C(Cl)C(=O)N(C)C` (stereo not given), the AC50 is 15.6 µM (active). As to `O=C(O)C(F)(F)C(F)(F)C(F)(F)C(F)(F)C(F)(F)C(F)(F)C(F)(F)C(F)(F)C(F)(F)C(F)(F)F`, the AC50 was 31 µM (active) and the result was inactive.

Regarding `ClC(Cl)=C(Cl)C(Cl)=C(Cl)Cl`, the AC50 was 33.6 µM (active).

For `CCCCCCCCC(=O)NCc1ccc(O)c(OC)c1`, the result was inactive. On to `CCOP(=S)(OCC)Oc1ccc(S(C)=O)cc1` (stereo not given), for which the result was inactive.

With `CC(C)(c1ccccc1)c1ccc(O)c(C(C)(C)c2ccccc2)c1`, the AC50 is 6.57 µM (active). On to `CCOC(=O)/C=C(C)/C=C/C[C@@H](C)CCCC(C)C`, for which the half-maximal activity concentration (AC50) was 25.2 µM (active).

As for `COP(=S)(OC)Oc1cc(Cl)c(Cl)cc1Cl`, the concentration at half-maximal activity (AC50) was 20 µM (active). Regarding `O=C(OC1CCCCC1)c1ccccc1C(=O)OC1CCCCC1`, the AC50 is 9.57 µM (active).

Take `ClCC(Cl)CCl`: the result was inactive. Regarding `COC[C@H](C)N(C(=O)CCl)c1c(C)csc1C`, the result was inactive. For the compound `O=C(O)CCC(F)(C(F)(F)F)C(F)(F)F`, the outcome was inactive. As for `NC(=O)O`, the result was inactive. Same read-out and setting: as for `Nc1ncc([N+](=O)[O-])s1`, the entry is “inactive”. On to `CC(=O)OC(c1ccccc1)C(Cl)(Cl)Cl` (stereo not given), for which the result was inactive. As to `CCCCC(CC)CO[N+](=O)[O-]` (stereo not given), the AC50 is 30.6 µM (active). For `COP(=S)(OC)Oc1ccc(Sc2ccc(OP(=S)(OC)OC)cc2)cc1`, the concentration at half-maximal activity (AC50) is 14.5 µM (active). `Oc1cccc2cccnc12`: the half-maximal activity concentration (AC50) was 5.54 µM (active). Still for that read-out and setting: as for `C[C@@H]1C[C@@H]([C@H](O)CC2CC(=O)NC(=O)C2)C(=O)[C@@H](C)C1`, the figure is 3.9 µM (active).

Turning to `O=c1[nH]c(=O)[nH]c(=O)[nH]1`, the result was inactive.

By AC50 is commonly meant the concentration giving half of the maximal activity seen.
